# Results from PubChem BioAssay (NCI).
# The panel holds about 83,000 compounds, 20% with a hit somewhere; the sample as a whole holds those more often.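 For each line, cells grew in 96-well plates with the test compound present at a single concentration for 48 hours.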 Unmarked numbers belong to inactive results. Active and inactive are the calls of the source. How the source made its calls: active means growth percent below 10; inactive means the rest.
# Assays:
# Test in all cases: NCI-60 one-dose screen, 48 h (100 = growth as untreated, 0 = no growth, -100 = all killed)
# Settings in all cases: 10 µM unless noted
# MOLT-4 leukemia = test system: MOLT-4 leukemia
# OVCAR-8 ovarian = test system: OVCAR-8 ovarian
# OVCAR-5 ovarian = test system: OVCAR-5 ovarian
# OVCAR-4 ovarian = test system: OVCAR-4 ovarian
# SK-OV-3 ovarian = test system: SK-OV-3 ovarian
# IGROV1 ovarian = test system: IGROV1 ovarian
# OVCAR-3 ovarian = test system: OVCAR-3 ovarian
# HS 578T breast = test system: HS 578T breast
# NCI/ADR-RES ovarian = test system: NCI/ADR-RES ovarian
# T-47D breast = test system: T-47D breast
# BT-549 breast = test system: BT-549 breast
# MDA-MB-435 melanoma = test system: MDA-MB-435 melanoma
# SW-620 colon = test system: SW-620 colon
# MCF7 breast = test system: MCF7 breast
# HCT-116 colon = test system: HCT-116 colon
# HCC-2998 colon = test system: HCC-2998 colon
# KM12 colon = test system: KM12 colon
# RPMI-8226 leukemia = test system: RPMI-8226 leukemia
# SR leukemia = test system: SR leukemia
Structure (SMILES),growth (MOLT-4 leukemia),growth (OVCAR-8 ovarian),growth (OVCAR-5 ovarian),growth (OVCAR-4 ovarian),growth (SK-OV-3 ovarian),growth (IGROV1 ovarian),growth (OVCAR-3 ovarian),growth (HS 578T breast),growth (NCI/ADR-RES ovarian),growth (T-47D breast),growth (BT-549 breast),growth (MDA-MB-435 melanoma),growth (SW-620 colon),growth (MCF7 breast),growth (HCT-116 colon),growth (HCC-2998 colon),growth (KM12 colon),growth (RPMI-8226 leukemia),growth (SR leukemia)
CC(=O)OCC1O[C@@H]([S-])C(OC(C)=O)[C@H](OC(C)=O)[C@@H]1OC(C)=O.[Au+].c1ccc(CN2[CH-]N(Cc3ccccc3)C(c3ccccc3)=C2c2ccccc2)cc1,11.2%,53.2%,93%,60.2%,56.9%,14.3%,-18.5% (active),43.5%,98.7%,-37.1% (active),-30.2% (active),48.4%,8.97% (active),-3.49% (active),18.8%,-57.4% (active),59.6%,,
ClCCN(CCCl)c1ccc(/C=N\N=C\c2ccc(N(CCCl)CCCl)cc2)cc1,,33.8%,107%,53%,19.6%,71.5%,55.7%,78.2%,55.1%,,50.5%,27.4%,36.8%,35.1%,36.7%,45.7%,30.3%,39.8%,
N/C(=N/N=C/c1ccncc1)N[N+](=O)[O-],84.2%,103%,94.2%,103%,111%,108%,113%,106%,104%,,89.6%,105%,106%,99.1%,102%,109%,100%,,
COc1ccc(C2=CC(c3ccc(OC)c(OC)c3)c3c(c4ccccc4oc3=O)O2)cc1OC (centres undefined),11.9%,36.2%,60.2%,42.8%,25.6%,,-16.3% (active),-5.68% (active),29%,35%,-4.49% (active),-72.9% (active),18.5%,11.8%,24.2%,,16.2%,-48.5% (active),
NC(N)=N/N=C\c1c[nH]c2ccc(Br)cc12,79.2%,83.1%,91.8%,97.2%,97.4%,101%,81.4%,80.6%,,36.6%,23.7%,98.1%,101%,75.4%,92%,,94.9%,,
C=CCn1cc(C=C2C(=O)N(C)C(=O)N(C)C2=O)c2ccccc21,97.6%,83.1%,14.9%,97.6%,87.4%,95.6%,96.1%,76%,101%,88.7%,98%,101%,97.9%,88.3%,100%,98.1%,102%,,
CCOC(=O)N1CC1,,101%,97.1%,93.1%,111%,93.5%,111%,112%,98%,114%,109%,97.1%,103%,102%,98.4%,150%,107%,91.2%,-20.9% (active)
Cc1ccc(S(=O)(=O)C(Cl)(Cl)Cl)cc1,79.6%,96.2%,96.8%,105%,82.5%,99%,110%,96.1%,89.1%,78.4%,92.1%,97.1%,99.3%,98.6%,87.3%,107%,101%,,
COc1ccc(N(CC(=O)NCCC[Te]c2ccccc2)C(=O)CCSC2=C(C)C(=O)c3ccccc3C2=O)cc1,,8.05% (active),-57.4% (active),20.2%,-55.6% (active),-68.3% (active),-40.4% (active),-10.3% (active),-36.3% (active),-57.7% (active),-18.2% (active),11.9%,5.47% (active),-22.3% (active),-65.1% (active),-35.4% (active),-17.3% (active),-40.9% (active),
NC(=S)c1cn(C2OC(CO)C(O)C2O)c2ncnc(N)c12 (centres undefined),,3.53% (active),-29.6% (active),-7.48% (active),17%,0.391% (active),-26.2% (active),-25.4% (active),-25.8% (active),-16.9% (active),-43.1% (active),-40.5% (active),-27.6% (active),2.36% (active),-16.3% (active),-44.8% (active),-14.9% (active),,-50.4% (active)
Nc1nc([Se])c2ncn(C3OC(CO)C(O)C3O)c2n1 (centres undefined),7.08% (active),55.8%,60.8%,79.5%,77.7%,,104%,75.4%,41.5%,93.5%,69.7%,74.3%,82.1%,42.9%,28.1%,,82.5%,,
CC(C)[C@]12O[C@H]1[C@@H]1O[C@]13[C@]1(O[C@H]1C[C@H]1c4c(C(=O)c5ccccc5)oc(OC(=O)c5ccccc5)c4CC[C@@]13C)[C@@H]2O,,6.13% (active),15.2%,21.3%,27.3%,-33% (active),-57.5% (active),-30.6% (active),8.83% (active),6.53% (active),-24.3% (active),-87.9% (active),-3.73% (active),12.5%,5.12% (active),-15.3% (active),-15.7% (active),,
O=C1C=C2C(=CCOC2O)O1 (centres undefined),,-21.5% (active),41.5%,25.4%,100%,42.9%,-78.6% (active),50%,0.601% (active),13.7%,52.8%,5.62% (active),-47.3% (active),13.3%,-69.5% (active),93.3%,20.5%,-19.1% (active),
CN1CCC(c2c[nH]c3ccccc23)C1 (centres undefined),105%,96.4%,77%,107%,99.4%,,103%,113%,94.5%,97%,110%,97.9%,104%,94.8%,94.2%,94.1%,107%,79.7%,
CNCc1cccnc1,,103%,114%,,106%,114%,115%,107%,104%,98.4%,124%,95.9%,107%,105%,107%,96.6%,104%,101%,
O=c1[nH]c2ccc([N+](=O)[O-])cc2c(=O)o1,,104%,101%,98.8%,102%,105%,113%,,101%,111%,95.3%,111%,105%,,103%,102%,106%,98.5%,
CN(C)CC(C(=O)Cc1ccccc1)c1ccccc1 (centres undefined),78%,34%,133%,91.7%,124%,84.8%,6.54% (active),,76.5%,-37.8% (active),76.3%,26.8%,20.6%,1.13% (active),2.48% (active),116%,-1.54% (active),-4.6% (active),
CN1CC(CNC(=O)OCc2ccccc2)CC2c3cccc4c3c(cn4C)CC21 (centres undefined),,62.4%,64.6%,,69%,52.6%,61.9%,49.4%,44.2%,31.6%,50%,3% (active),35.9%,-55.3% (active),31.7%,-66.9% (active),38.1%,,
